AC50 data for 38 compounds are collected here from PubChem BioAssay AID504727 (Broad Institute, 2011).

Structures are written as SMILES. Active and inactive are the calls of the source.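 The calls were made as follows: active = fitted half-maximal concentration AC50 at or below ten times the highest valid tested dose, with signal falling as DNA is displaced (actives reach about 34 µM in these data); inconclusive = flat fit at moderate signal loss, or poor fit quality; inactive = the rest, including signal rising instead of falling.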

This assay is described as follows: acridine orange-DNA binding displacement – biochemical, fluorescence polarization, cherry-picked samples, set 2, artefact control for KSHV LANA DNA-binding inhibitor project, dose response (AID 504727). The settings on record: series mostly up to 35 µM. A general note: Fluorescence polarisation rises when a labelled molecule tumbles more slowly, as on binding a larger partner.
By AC50 is commonly meant the midpoint of the concentration-response curve, whichever way the signal moves. As for `Cc1ccc(S(=O)(=O)Nc2ccc(Br)cc2C(NCC(=O)O)c2ccccc2)cc1` (stereo not drawn), the AC50 result is “inactive”.

For the compound `CSc1ncccc1C(=O)OCCCC(=O)c1ccc(F)cc1`, the AC50 entry was “inactive”.

As to `O=C(O)C1Nc2ccc(Br)cc2C2C=CCC12` (stereo not drawn), the AC50 result was “inactive”.

Regarding `O=C(CN1C(=O)NC2(CCCC2)C1=O)Nc1ccccc1-c1ccccc1`, the AC50 result is “inactive”.

Regarding `CCCCn1c(N)c(N(CCOC)C(=O)c2cc(C)oc2C)c(=O)[nH]c1=O`, the AC50 entry was “inactive”.

With `O=c1[nH]c(=S)[nH]c2c1C(c1ccc(Br)cc1)c1c([nH]c(=S)[nH]c1=O)O2`, the AC50 entry is “inactive”.

For the compound `Cc1nc2c(=O)[nH]c(=S)[nH]c2[nH]c1=O`, the AC50 entry is “inactive”.

For `CCn1c(-c2ccc([N+](=O)[O-])cc2)n[nH]c1=S`, the AC50 result was “inactive”.

Take `O=S(=O)(O)c1cccc2cccc(Nc3ccccc3)c12`: the AC50 result is “inactive”.

Regarding `CN(C)C(=O)c1ccc(NC(=O)COC(=O)C2(c3ccccc3)CCCC2)cc1`, the AC50 result is “inactive”.

On to `Cc1cccc(Nc2nc(N)c([N+](=O)[O-])c(NCc3ccccc3)n2)c1`, for which the AC50 entry is “inactive”.

Turning to `CCc1nnc(NC(=O)c2cccc(S(=O)(=O)N(C)c3ccccc3)c2)s1`, the AC50 result was “inactive”.

As to `CCOCCCn1c(SCC(=O)NC(C)(C)C)nc2ccccc2c1=O`, the AC50 result was “inactive”.

Turning to `O=C(NCCN1CCN(C(=O)c2cccs2)CC1)c1cccs1`, the AC50 entry was “inactive”.

Turning to `CC1CCCN(C(=O)C(=O)c2cn(CC(=O)N3CCCCCC3)c3ccccc23)C1` (stereo not drawn), the AC50 entry was “inactive”.

For the compound `N=C1/C(=C\c2ccc(Br)o2)C(=O)N=C2SC(CC(=O)N3CCOCC3)=NN12`, the AC50 entry is “inactive”.

As to `O=C(CN1C(=O)/C(=C/c2ccco2)SC1=S)Nc1ccc(O)c(C(=O)O)c1`, the AC50 entry is “inactive”.

Turning to `CCOC(=O)c1ccc[n+](CC(=O)c2ccc(OC)cc2)c1`, the AC50 result was “inactive”.

On to `O=C1CCCC(O)=C1N=Nc1ccc(C(=O)O)cc1`, for which the AC50 entry was “inactive”.

With `CCSc1nnc(Cc2cc(=O)[nH]c(=O)[nH]2)n1-c1ccc(F)cc1`, the AC50 result was “inactive”.

Turning to `NS(=O)(=O)c1ccc(N=Nc2c[nH]c(=O)c(O)c2)cc1`, the AC50 is 15.8 µM (active).

Consider `CN(c1ccccc1)S(=O)(=O)c1cccc(NS(=O)(=O)c2cccc(C(=O)O)c2)c1`, for which the AC50 entry was “inactive”.

With `COc1ccc(/C=N/NC(=O)c2ccc3nc[nH]c3c2)c(OC)c1`, the AC50 result was “inactive”.

As for `OCCN(CCO)c1nc(N2CCCCC2)c2nc(N(CCO)CCO)nc(N3CCCCC3)c2n1`, the AC50 was 8.59 µM (active).

With `CCOC(=O)C1Nc2ccccc2C2C(O)C(O)CC12` (stereo not drawn), the AC50 entry is “inactive”.

`CC1=NN(c2cccc(C(=O)O)c2)C(=O)/C1=C\C=C\c1ccco1`: the AC50 result was “inactive”.

Consider `COc1ccc(-c2cnc3n2CCCCC3)cc1`, for which the AC50 result is “inactive”.

Regarding `O=C(N/N=C/c1ccc(N2CCOCC2)cc1)c1ccccn1`, the AC50 result is “inactive”.

Regarding `COc1ccc2c3c(cccc13)C(=O)CC2`, the AC50 was 6.92 µM (active).

For the compound `COc1cccc2[nH]c(C(=O)NC(C)c3ccccc3)cc12` (stereo not drawn), the AC50 result was “inactive”.

Turning to `COc1ccc(OC)c(-c2c3cc(O)c(=O)cc-3oc3cc(O)c(O)cc23)c1`, the AC50 was 1.62 µM (active).

For the compound `O=C(/C=C\c1ccccc1)Oc1cccc2cccnc12`, the AC50 result was “inactive”.

Take `N#CCCN(CCC#N)C(=O)C1c2ccccc2Oc2ccccc21`: the AC50 entry is “inactive”.

Regarding `CCN(Cc1ccccc1)S(=O)(=O)c1cc2[nH]c(=O)c(=O)[nH]c2cc1C`, the AC50 result was “inactive”.

For `CC(C(=O)Nc1ccccc1)N1C(=O)c2ccccc2C1=O` (stereo not drawn), the AC50 result was “inactive”.

In the case of `CC(C)N(Cc1ccccc1)C(=O)Cn1c(=O)cnc2ccccc21`, the AC50 result is “inactive”.

For the compound `COc1cccc(OCCNc2ccc([N+](=O)[O-])cn2)c1`, the AC50 result was “inactive”.

With `CC(=O)OCCn1c2nc(=O)[nH]c(=O)c-2nc2cc(C)c(C)cc21`, the AC50 is 0.342 µM (active).
